ELG1 repair inh: inhibitors of ELG1-dependent DNA repair in HEK293T cells; HEK293T ELG1-luciferase reporter, luminescence, 16 h; DNA damage induced by 5-fluorouridine; Potency, µM (top dose mostly 46.1 µM), hits mostly inhibitors; hit rate 2.3% among 330,000; note: nearly all actives have a fitted effect of over 55% in size
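HEK293T cells expressing luciferase-tagged ELG1 (2,000/well) received 5-Fluorouridine plus compound or DMSO for 16 hr at 37 °C. Luciferase was read by ONE-Glo luminescence after 30 min at room temperature.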
TDP1 cell CPT: DT40-hTDP1 cell growth loss with CPT. hit rate 12% among 420,000. AID 686979. Potency, µM (doses to about 46.2 µM), usual class: inhibitors. chicken DT40 Tdp1-/-;hTDP1 cells + 20 nM CPT, ATP luminescence, 48 h; note: nearly all actives have a fitted effect of over 55% in size
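Cell growth measured by CellTiter-Glo luminescence after a minimum 48 h, 37 C compound exposure with 20 nM CPT in Tdp1-knockout DT40 cells stably expressing hTDP1, seeded 400/well; qHTS titration format.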
HT1080 IDH1KD tx: kills HT-1080 cells with IDH1 knockdown; Potency, µM (doses to about 46.1 µM), most hits filed as cytotoxic; HT-1080 IDH1 knockdown viability, ATP luminescence, 48 h; hit rate 2% among 360,000; AID 686971
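Knockdown cells (IDH1KD HT-1080) received compounds 2 h after plating at 750 cells/well and were kept 48 h at 37 °C in 5% FBS RPMI. A CellTiter-Glo luminescence read gave % activity for curve fitting.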
IL-1B inflam inh: blocks inflammasome-driven IL-1 beta release. THP-1 LPS/ATP IL-1B secretion, AlphaLISA, 16 h; active compounds read low. activity change, % at 57.5 µM. hit rate 4.7% among 360,000. AID 743279; in the data active = activity change below about -50%; inconclusive = mostly about -30% to -49%
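Secreted IL-1B measured by AlphaLISA bead assay after 16 h compound exposure of THP-1 cells; compounds (final up to 57.5 uM) added 1 h before LPS (250 ng/mL) and ATP (1.25 mM) stimulation; lower signal means less secretion.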
TDP1 cell noCPT: qHTS for Inhibitors of human tyrosyl-DNA phosphodiesterase 1 (TDP1): qHTS in cells in absence of CPT; DT40 Tdp1-/- hTDP1 cells, no CPT, ATP luminescence, 48 h; Potency, µM (doses to about 46.2 µM), hits mostly inhibitors; hit rate 15% among 420,000; AID 686978, 2013; note: nearly all actives have a fitted effect of over 55% in size
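Compound effects on proliferation are scored in DT40 Tdp1-/-;hTDP1 cells in the absence of CPT. ATP levels (CellTiter-Glo luminescence) are recorded after a ≥48 hr, 37 °C incubation.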
HT1080NT lethal: kills 2HG-producing HT-1080-NT fibrosarcoma cells | HT-1080-NT fibrosarcoma viability, CellTiter-Glo ATP luminescence, 48 h | Potency, µM (doses to about 46.1 µM), most hits filed as cytotoxic | AID 686970 | hit rate 1.6% among 360,000;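 note: NT is the 2HG producing partner of a matched IDH1 knockdown line; nearly all actives have a fitted effect of over 55% in size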
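HT-1080-NT fibrosarcoma cells (2HG-overproducing), 750 cells/well in RPMI with 5% FBS, dosed after 2 h and incubated 48 h at 37C. CellTiter-Glo luminescence normalized to DMSO and no-cell wells; concentration-response curves fitted and classed.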
Large screens that a line does not name were inactive; ! = a repeat was not active. This is a sample that favours compounds with a hit; in the whole collection about 19% have one here. Unless noted, calls come from the whole dose curve; as a rule, active = well fitted curve in the direction sought with a large enough effect; inconclusive = small, poorly fitted or top-dose-only effect, or another doubt; inactive = no such curve, though single readings can be large; an effect the other way counts as inactive or inconclusive.

COCCNC(=S)N1CCC2CC1c1cc(-c3ccc4c(c3)OCO4)ccc12 (stereo unspecified)	TDP1 cell CPT 16µM, HT1080 IDH1KD tx inconclusive, TDP1 cell noCPT inconclusive, HT1080NT lethal inconclusive (no result: ELG1 repair inh)
CCOC(=O)N1CCN(C(=O)CSc2nc(=O)n3ccccc3n2)CC1	none
O=C(/C=C/c1ccc(Cl)c([N+](=O)[O-])c1)Nc1ccc(N2CCCC2)cc1	TDP1 cell CPT inconclusive, TDP1 cell noCPT inconclusive, HT1080NT lethal inconclusive
COC(=O)c1cc(OC)c(OC)cc1NC(=O)c1c(-c2ccccc2Cl)noc1C	TDP1 cell CPT 18µM, TDP1 cell noCPT 13µM
CCCNC(=O)C1(C)CCCN(C(=O)c2cc(C)n(C(C)(C)C)n2)C1 (stereo unspecified)	TDP1 cell CPT inconclusive, TDP1 cell noCPT inconclusive (no result: ELG1 repair inh)
COc1ccc(C2NC(=O)c3ccccc3N2)cc1OC (stereo unspecified)	ELG1 repair inh inconclusive
Cc1cc(C)cc(N(CC(=O)NCc2ccccc2Cl)S(=O)(=O)c2c(C)noc2C)c1	TDP1 cell CPT inconclusive, TDP1 cell noCPT 23µM (no result: ELG1 repair inh, HT1080 IDH1KD tx, IL-1B inflam inh, HT1080NT lethal)
COC(=O)[C@@]1(C(C)C)N=C(c2cc(OC)c(OC)c(OC)c2)[C@]2(O1)C(=O)Nc1ccc(F)cc12	TDP1 cell CPT inconclusive, TDP1 cell noCPT inconclusive (no result: ELG1 repair inh)
C[C@H]1CN([C@@H](C)CO)C(=O)CCCn2nncc2CO[C@H]1CN(C)C(=O)c1ccc2ccn(C)c2c1	none (no result: ELG1 repair inh)
COc1ccc(NC(=O)C2=CC(c3ccc(OC)cc3)=NS(=O)(=O)N2C)cc1	TDP1 cell CPT inconclusive, TDP1 cell noCPT 21µM
Cc1cccc(-c2nc(CSCC(=O)N3CCN(c4ccccn4)CC3)c(C)o2)c1	ELG1 repair inh inconclusive, TDP1 cell CPT 21µM, HT1080 IDH1KD tx inconclusive, IL-1B inflam inh -59, TDP1 cell noCPT inconclusive
C#CCN(C[C@H]1[C@H](OC(=O)NCc2ccccc2F)[C@H](OC(=O)NCc2ccccc2F)C[C@@H](C(=O)OC)[C@H]1C(=O)OC)S(=O)(=O)c1ccc(C)cc1	TDP1 cell CPT 4.6µM, TDP1 cell noCPT 6.5µM (no result: ELG1 repair inh)
CCCCNC(=O)Cn1ncc2c(C)n(Cc3cccc(Cl)c3)c(C)c2c1=O	TDP1 cell CPT 23µM, TDP1 cell noCPT 21µM (no result: ELG1 repair inh, HT1080 IDH1KD tx, IL-1B inflam inh, HT1080NT lethal)
CC(C)(C)c1ccc(C(=O)NC(=S)N2CCCCCC2)cc1	TDP1 cell CPT 18.4µM, HT1080 IDH1KD tx inconclusive, TDP1 cell noCPT 13µM, HT1080NT lethal inconclusive
Clc1cccc(Cc2c(-c3ccccc3)nc3ccc(Br)cn23)c1	TDP1 cell CPT inconclusive, TDP1 cell noCPT inconclusive (no result: ELG1 repair inh)
Cc1ccsc1/C=C/C1=Cc2c(sc(NC(=O)CSc3n[nH]c(N)n3)c2C#N)C(C)(C)C1	ELG1 repair inh inconclusive, TDP1 cell CPT 23µM, HT1080 IDH1KD tx 13µM, IL-1B inflam inh -63, TDP1 cell noCPT 15µM, HT1080NT lethal 22µM
Cc1ccc(-c2nn(-c3ccccc3)cc2NC(=O)CCl)cc1	ELG1 repair inh inconclusive, TDP1 cell CPT 3.3µM, HT1080 IDH1KD tx 7.3µM, IL-1B inflam inh -100, TDP1 cell noCPT 2.6µM, HT1080NT lethal 5.2µM
O=C(CSc1cccc[n+]1[O-])CSc1cccc[n+]1[O-]	TDP1 cell CPT 1µM, HT1080 IDH1KD tx 0.52µM, TDP1 cell noCPT 9.2µM, HT1080NT lethal 1µM
Cc1ccc(Cn2c(Sc3nccc(C)n3)nc3c2c(=O)[nH]c(=O)n3C)cc1	ELG1 repair inh inconclusive, TDP1 cell noCPT inconclusive
Cc1cccc(-c2nc(CSCC(=O)N3CCN(c4cccc(C)c4C)CC3)c(C)o2)c1	TDP1 cell CPT 18µM, TDP1 cell noCPT inconclusive (no result: ELG1 repair inh, HT1080 IDH1KD tx, IL-1B inflam inh, HT1080NT lethal)
Cc1ccc(-c2noc(-c3ccccc3C(=O)N3CCCC3)n2)cc1	ELG1 repair inh inconclusive, TDP1 cell CPT 16µM, TDP1 cell noCPT 23µM
CC(C)(O)CN(CCCNC(=S)Nc1ccccc1)C(=S)Nc1ccccc1	none (no result: ELG1 repair inh)
CC(=O)CCc1oc2ccc(C)cc2c1-c1ccc(C)o1	TDP1 cell CPT 12µM, TDP1 cell noCPT 15µM
COCc1cc(C)nc(OCC(=O)N/N=C/c2ccc(-c3cc([N+](=O)[O-])ccc3C)o2)c1C#N	TDP1 cell CPT inconclusive, TDP1 cell noCPT inconclusive
COC(=O)[C@@]1(Cc2ccc(F)cc2)[C@H]2c3cc(C(=O)N4CCCC4)n(Cc4cc(F)cc5c4OCOC5)c3C[C@H]2CN1C(=O)c1ccccc1	TDP1 cell CPT inconclusive, HT1080 IDH1KD tx inconclusive, TDP1 cell noCPT inconclusive, HT1080NT lethal inconclusive (no result: ELG1 repair inh)
COc1ccc(C(CCNCc2ccc(OC(C)C)cc2)C(C)C)cc1 (stereo unspecified)	TDP1 cell CPT 4.6µM, HT1080 IDH1KD tx inconclusive, TDP1 cell noCPT 6.5µM, HT1080NT lethal inconclusive (no result: IL-1B inflam inh)
CCc1nc2c(OCc3ccc(OC)cc3)cccn2c1N(C)C(=O)c1ccc(OC)cc1	TDP1 cell CPT inconclusive, TDP1 cell noCPT inconclusive (no result: ELG1 repair inh)

Screens (PubChem BioAssay)
